From PubChem BioAssay AID651951 (The Scripps Research Institute Molecular Screening Center, 2012)
Among all 2,400 compounds or so, about 1,100 (46%) were called active. The set was probably picked from earlier hits. These entries were drawn from the full list. Values without a mark were called inactive.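 Rule for the calls: active = inhibition above the run cutoff, the mean inhibition of all test compounds plus 3 SD (cut at about 49% in these data); inactive = the rest.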

These compounds were tested against Trace amine-associated receptor 1 (Homo sapiens) (UniProt Q96RJ0) (assay: TAAR1 desensitization by agonist hits, confirmation, counter-screen for TAAR1 agonist project, cell-based, fluorescence, tachyphylaxis (AID 651951;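 note: beta-PEA stimulus applied at its EC80; loss of beta-PEA calcium signal after compound pretreatment read as receptor desensitization; 0% = DMSO with beta-PEA at EC80 and 100% = DMSO alone without agonist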)). Details: CHO RD-HGA16 hTAAR1, Fluo-8 calcium, beta-PEA response inhibition; at 3 µM; stronger effect = higher value.
Sequence of Trace amine-associated receptor 1 (Homo sapiens) (Q96RJ0 whole entry, looked up): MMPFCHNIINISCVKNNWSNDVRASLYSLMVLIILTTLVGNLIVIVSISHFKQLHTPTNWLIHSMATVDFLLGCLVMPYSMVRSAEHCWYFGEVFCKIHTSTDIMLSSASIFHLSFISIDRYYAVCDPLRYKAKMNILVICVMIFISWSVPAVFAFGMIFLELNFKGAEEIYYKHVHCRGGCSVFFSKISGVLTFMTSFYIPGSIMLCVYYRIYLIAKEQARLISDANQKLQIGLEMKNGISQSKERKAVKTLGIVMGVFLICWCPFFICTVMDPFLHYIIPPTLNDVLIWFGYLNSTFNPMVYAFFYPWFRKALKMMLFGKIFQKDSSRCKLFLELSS

| Compound | inhibition |
| --- | --- |
| CCCCc1c(-c2ccc(Cl)cc2)ncn1CCc1ccccc1OC | 83.4% (active) |
| c1ccc(C2CNCc3c2ccc2ccccc32)cc1 (configuration not stated) | 95.2% (active) |
| CCOc1ccc(Br)cc1CSC(=N)N | 67% (active) |
| Cc1ccccc1-c1nc(CS(=O)(=O)CC(=O)N2CCc3ccccc3C2)c(C)o1 | 25.5% |
| O=[N+]([O-])c1cc(S(=O)(=O)NCCc2ccccn2)ccc1Cl | 39% |
| CCCCC(=O)NNC(=S)NC(=O)C(c1ccccc1)c1ccccc1 | 107% (active) |
| Cc1ccc(Cl)cc1N1CCN(C(=O)c2cccc3c(=O)c(C)c(-c4ccccc4)oc23)CC1 | 80.9% (active) |
| O=C(Nc1ccncc1)Nc1ccc(F)cc1 | 76.4% (active) |
| NC[C@H](Cc1ccccc1)NCCc1cc(C(F)(F)F)cc(C(F)(F)F)c1 | 12.9% |
| COc1ccc2c(c1)OC(O)(C(F)(F)C(F)F)CC2=O (configuration not stated) | 11.2% |
| O=C(Nc1ccc(F)cc1)Nc1nnc([C@H]2C[C@H](O)[C@@H](CO)O2)s1 | 25.5% |
| COC(=O)c1[nH]c2cccc(C)c2c1NC(=O)CN1CCCc2ccccc21 | 35.7% |
| O=C(/C=C/[C@H]1O[C@@H](n2cnc3c(NC(=O)c4ccccc4)ncnc32)[C@H](O)[C@@H]1O)NCc1ccccc1 | -5.17% |
| O=C(CCCN=C1NS(=O)(=O)c2ccccc21)OCC(=O)c1ccc(F)c(F)c1 | 37.4% |
| NC(Cc1ccccc1)c1csc(Nc2cc(Oc3ccccc3)ncn2)n1 (configuration not stated) | 65.7% (active) |
| COc1ccc(Cl)cc1C(=O)NNC(=S)NC(=O)/C=C/c1ccco1 | 67.7% (active) |
| Cc1ccc(O)c(NC(=S)NC(=O)COc2ccc(Br)cc2)c1 | 104% (active) |
| O=C(c1noc2c1CCCC2)N1CCc2ccccc2C1 | 5.47% |
| COc1cc(OC)cc(C(=O)N[C@H](C(=O)OCC(=O)NC(C)c2ccccc2)C(C)C)c1 (some centres not stated) | 12.6% |

| Compound | inhibition |
| --- | --- |
| CCCOc1ccc(-c2c(C(=O)N/N=C/c3ccco3)nnn2-c2nonc2N)cc1 | 13.2% |
| CC(Oc1ccc(Cl)cc1)C(=O)OCC(=O)Nc1ncc(Cl)cc1Cl (configuration not stated) | 7.27% |
| Cc1cccc(NC(=O)C(C)N2C(=O)C3C4CC(C(Br)C4Br)C3C2=O)c1 (configuration not stated) | 52.5% (active) |
| COc1ccc2cc(-c3[nH]ncc3CNCCn3nc(C)cc3C)ccc2c1 | 13% |
| O=C(Nc1ccccc1)Nc1nnc(COc2ccccc2F)s1 | 72.4% (active) |
| CCC(C(=O)Nc1ccc(C(C)C)cc1)c1ccccc1 (configuration not stated) | 103% (active) |
| O=C(Nc1ccc(Cl)cc1)N1CCc2[nH]c3ccccc3c2C1 | 12.4% |
| CCCCOc1ccc(CSC(=N)N)cc1[N+](=O)[O-] | 12.3% |
| Cc1c(CNCCc2ccccc2)c(C(=O)O)c(C)n1-c1ccccc1 | 53.7% (active) |
| C[C@H](NC(=O)c1ccccc1)C(=O)OCC(=O)c1c[nH]c2ccccc12 | 79.2% (active) |
| COc1ccc(C(=O)NNC(=S)NC(=O)c2ccccc2)cc1 | 76.1% (active) |
| Cc1cc2nc3c(=O)[nH]c(=O)nc-3n(C[C@H](O)[C@H](O)[C@H](O)CO)c2cc1C | 53.2% (active) |
| NC(c1ccccc1)c1csc(NC(=O)Nc2cccc(C(F)(F)F)c2)n1 (configuration not stated) | 50.7% (active) |
| COc1ccc(C(=O)NC(=S)NNC(=O)c2c(-c3ccccc3)noc2C)cc1 | 29.8% |
| O=c1cnnc(Nc2ccccc2)[nH]1 | 60.1% (active) |
| CCc1c(-c2ccccc2OC)ncn1CCc1ccccc1OC | 39.8% |
| O=C(Cc1ccc(Cl)cc1)NC(=S)Nc1ccccc1O | 106% (active) |
| Nc1nnn(CC(=O)N/N=C/c2ccccc2)n1 | 17.8% |
| CCCCc1c(-c2ccc(Br)cc2)ncn1CCc1ccccc1OC | 49.3% (active) |

| Compound | inhibition |
| --- | --- |
| COCCCn1c(Cc2csc(Nc3cccc(Cl)c3)n2)nnc1SCC(=O)OC1CCCCC1 | -2.24% |
| CC(Oc1ccc2ccccc2c1)C(=O)NNC(=S)NC(=O)c1ccco1 (configuration not stated) | 70.9% (active) |
| CCCn1c(O)c(CN2CCCC(C)C2)c(C)c(C#N)c1=O (configuration not stated) | 55.8% (active) |
| S=C(NCCc1ccccc1)N1CCn2cccc2C1c1ccncc1 (configuration not stated) | 83.2% (active) |
| c1ccc(-c2csc(N3CCc4ccccc4C3)n2)cc1 | 15.3% |
| COc1cccc(N(CC(=O)N2CCc3ccccc3C2)S(C)(=O)=O)c1 | 15.3% |
| S=C(Nc1ccc(Br)cc1)NC1CCN(Cc2ccccc2)CC1 | 48.3% |
| OC(CNCCc1ccc(Cl)cc1Cl)COc1ccccc1 (configuration not stated) | 79.2% (active) |
| Cc1ccccc1NC(=S)NC(=O)Cc1ccc(Cl)cc1 | 81.5% (active) |
| Oc1ccc2ccc3cccc[n+]3c2c1 | 19.6% |
| Cc1ccc(Sc2cc(N3CCOCC3)nc(-c3ccccc3)n2)cc1 | 7.49% |
| O=C1CCCC(O)=C1C=NCCc1ccccc1 | 32.1% |
| COc1ccc(C(=O)NC(=S)NNC(=O)CCc2ccccc2)cc1 | 68.4% (active) |
| Cc1ccc(S(=O)(=O)N(CC(=O)N2CCc3ccccc3C2)c2cccc(Cl)c2)cc1 | 29.8% |
| C#CCOc1ccc(/C=C2/C(=O)NN(c3ccccc3)C2=O)cc1OC | 39% |
| Cc1ccc(NC(=O)CCN2CCc3ccccc3C2)cc1 | 78% (active) |
| CC(C)(C)CC(=O)Nc1nc(C(N)Cc2ccc(C(F)(F)F)cc2)cs1 (configuration not stated) | 58.9% (active) |
| Cc1onc(-c2ccccc2)c1C(=O)NNC(=S)NC(=O)c1ccc(F)cc1 | 65.3% (active) |
| O=C(NCCc1ccccc1)/C(=C\c1ccc([N+](=O)[O-])cc1)NC(=O)c1ccccc1 | 7.67% |
